PubChem BioAssay (NCATS)
Inconclusive results are not listed. A number with no mark means an inactive call. Activity calls are given as the source filed them. Calls follow the shape of the dose curve; as a rule, active = well fitted cell-killing curve with a large enough effect; inconclusive = small, poorly fitted or top-dose-only effect, or effect the other way; inactive = no such curve, though single readings can be large or run the other way.

Experiment: qHTS of pediatric cancer cell lines to identify multiple opportunities for drug repurposing: Confirmatory screen for NB1643 cells (AID 1347109); also: nearly all actives have a fitted effect of over 45% in size
Conditions: NB1643 neuroblastoma cell viability; series mostly up to 45.9 µM; activity change, negative = cytotoxic: at the top concentration
Excerpt: Drug repurposing or repositioning has been offered as a strategy for drug development in oncology programs. This approach has special potential for childhood cancers and other rare or orphan diseases, where the expected return on new drug development has been a disincentive to pharmaceuticals.
In this project we exploit the poly-pharmacology of drugs to discover new indications via phenotypic screening of a panel of 19 well-characterized cell lines derived from solid tumors seen in children and adolescents. The goal is to identify approved drugs with previously unrecognized anticancer properties that has the potential to reveal new mechanisms and biological processes involved in carcinogenesis or drug resistance. We employed a titration-based paradigm (quantitative high-throughput screening or qHTS), where all compounds were tested at multiple concentrations for their effect on cell viability. Concentration-response curves (CRCs) were derived directly from the primary screen, and both potency and efficacy values were used to identify compounds with robust bioactivity profiles. We screened the NIH Chemical Genomics Center (NCGC) Pharmaceutical Collection (NPC) and Mechanism Interrogation Plate (MIPE) small molecule collections of approved and investigational compounds against these cell lines; and measured metabolically active cells after 48 hours of compound treatment as a proxy for cell viability.
Assay Submitter: Nathalia J. Martinez, National Center for Advancing Translational Sciences, National Institutes of Health, Rockville, MD, USA; email: natalia.martinez@nih.gov
[1] Shen, M et al. Quantitative high-throughput phenotypic screening of pediatric cancer cell lines identifies multiple opportunities for drug repurposing. Oncotarget 2017 Dec 19;9(4):4758-4772. PMID 29435139.
The cells were obtained from University of North Carolina (UNC), Pediatric Preclinical Testing Program (PPT), and Coriell Institute (CI).
qHTS cell viability assay:
Cells were assayed in growth media at a density of 500-1,000 cells/well. Five microliters of cells were dispensed into 1,536-well, white, solid-bottom, TC-treated plates (Greiner Bio One) using a multidrop dispenser and incubated at 37 degrees C, 5% CO2, under a humidified atmosphere for 5 hours. Twenty-three nanoliters of compounds and controls (neutral control DMSO or positive control bortezomib at final concentration of 2.3 µM) were subsequently transferred by Kalypsys pintool. For primary screens, the MIPE collection was tested at 11-point dilutions (final concentrations range from 0.78 nM to 46 µM) and the NPC collection at 8-point dilutions (final concentrations range from 0.59 nM to 46 µM). Compounds tested in follow-up screens were assayed at 11-point dilutions. Cells were incubated for 48 hours, followed by addition of 3 µL of CellTiter-Glo (Promega). After a 15 min incubation at room temperature, samples were analyzed for luminescence intensity using a ViewLux High-throughput CCD imager equipped with clear filters.
Potency is read from the fitted curve at half-maximal effect.

Compound | Potency | activity change, negative = cytotoxic [%]
CCCCCCCCCCCC[N+](C)(C)CCOc1ccccc1 | 11700 nM (active) | –
CC[n+]1c(-c2ccccc2)c2cc(N)ccc2c2ccc(N)cc21 | 11700 nM (active) | –
CN1[C@@H]2CC[C@H]1CC(OC(=O)c1cc(Cl)cc(Cl)c1)C2 (some centres not stated) | – | -18.1
CN(C)C(=S)SSC(=S)N(C)C | 1310 nM (active) | –
CCc1ccc(C2CCNCC2)cc1 | – | -0.325
CCCCCCCCC(=O)NCc1ccc(O)c(OC)c1 | – | -12.4
ClC1=C(Cl)C2(Cl)C(CBr)CC1(Cl)C2(Cl)Cl (configuration not stated) | – | 7.11
Cc1ccc([N+](=O)[O-])[c]2c1[O][Hg]2 | 737 nM (active) | –
COC(=O)C1=CCCN(C)C1 | – | 7.46
CC1Sc2c(C(=O)O)c(=O)c3cc(F)c(N4CCNCC4)cc3n21 (configuration not stated) | – | -9.18
C[C@@H]1O[C@@H](O[C@@H]2C=C3CC[C@@H]4[C@H](CC[C@]5(C)[C@@H](c6ccc(=O)oc6)CC[C@]45O)[C@@]3(C)CC2)[C@H](O)[C@H](O)[C@H]1O | 82.7 nM (active) | –
COc1ccc2c(C(=O)c3ccc(Cl)cc3)c(C)n(CC(=O)O)c2c1 | – | -4.9
